Experimental findings from PMC5700166 are described below.

Residue numbers refer to the chain shown, from its start.

Assay in all cases: protein-binding microarray (PBM); PBM: ~300 nM protein, 6 mM HEPES pH 7.8, 80 mM KCl, 0.5 mM EDTA, 0.5 mM EGTA, 6% glycerol, 35 ng/ul poly-dIdC, 1% milk, 1 h, room temperature; Ap Aiptasia and Nv Nematostella (sea anemones) / Co Capsaspora / Aq Amphimedon (sponge) / Dm Drosophila / Hu human; RHD is the Rel homology domain; high values mean tight binding
Holding throughout (settings): dsDNA, one strand shown

One test addresses T1, GST-Ap-NF-kB RHD (Exaiptasia pallida (Aiptasia), UniProt A0A913YAJ5 2-422).
T1 sequence: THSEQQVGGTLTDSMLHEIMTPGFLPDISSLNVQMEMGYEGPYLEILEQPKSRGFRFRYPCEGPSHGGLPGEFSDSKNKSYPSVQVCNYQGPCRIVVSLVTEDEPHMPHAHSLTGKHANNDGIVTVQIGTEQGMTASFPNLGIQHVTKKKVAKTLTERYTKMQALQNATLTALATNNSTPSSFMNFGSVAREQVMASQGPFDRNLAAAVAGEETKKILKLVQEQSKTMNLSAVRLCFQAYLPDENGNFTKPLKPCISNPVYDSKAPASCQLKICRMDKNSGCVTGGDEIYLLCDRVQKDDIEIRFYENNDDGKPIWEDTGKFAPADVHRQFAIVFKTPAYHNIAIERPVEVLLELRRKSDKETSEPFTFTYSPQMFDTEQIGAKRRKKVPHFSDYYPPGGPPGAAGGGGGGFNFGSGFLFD

In test [1] the target is T2, GST-Nv-NF-kB (Cys allele) (Nematostella vectensis, UniProt E5G601 2-411).
T2 sequence: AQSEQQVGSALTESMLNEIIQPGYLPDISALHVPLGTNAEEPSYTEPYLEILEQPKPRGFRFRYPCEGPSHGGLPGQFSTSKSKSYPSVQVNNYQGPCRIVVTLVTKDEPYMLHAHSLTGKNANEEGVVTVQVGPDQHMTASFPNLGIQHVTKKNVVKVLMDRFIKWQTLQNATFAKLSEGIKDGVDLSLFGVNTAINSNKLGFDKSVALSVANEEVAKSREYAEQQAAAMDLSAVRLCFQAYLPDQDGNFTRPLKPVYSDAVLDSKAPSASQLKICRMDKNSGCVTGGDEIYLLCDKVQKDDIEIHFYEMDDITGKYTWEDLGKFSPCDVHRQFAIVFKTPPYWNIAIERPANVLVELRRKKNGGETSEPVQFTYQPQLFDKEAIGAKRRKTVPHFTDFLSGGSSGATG

The target in test [2] is T3, GST-Nv-NF-kB (Ser allele) (Nematostella vectensis, UniProt A7UNT2 2-411).
T3 sequence: T2 sequence with Q21R, C66S, S207N, E215Q, V217A, E225K, A268E, D399E

A further test has as its target T4, GST-Dm-Relish (Drosophila melanogaster, UniProt Q94527 99-473).
T4 sequence: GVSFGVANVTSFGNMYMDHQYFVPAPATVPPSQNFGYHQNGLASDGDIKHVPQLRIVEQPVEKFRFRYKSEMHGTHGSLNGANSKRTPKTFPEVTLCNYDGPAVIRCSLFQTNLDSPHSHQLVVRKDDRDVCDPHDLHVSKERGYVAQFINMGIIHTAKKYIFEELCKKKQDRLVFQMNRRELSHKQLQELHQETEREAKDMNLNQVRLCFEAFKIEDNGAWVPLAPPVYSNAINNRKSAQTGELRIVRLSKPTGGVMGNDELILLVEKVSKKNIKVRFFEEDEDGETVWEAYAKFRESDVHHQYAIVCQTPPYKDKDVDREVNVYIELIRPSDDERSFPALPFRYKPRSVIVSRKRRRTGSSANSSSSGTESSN

For a further test, the target named is T5, GST-Aq-NF-kB (Amphimedon queenslandica, UniProt A9Y5G7 2-389).
T5 sequence: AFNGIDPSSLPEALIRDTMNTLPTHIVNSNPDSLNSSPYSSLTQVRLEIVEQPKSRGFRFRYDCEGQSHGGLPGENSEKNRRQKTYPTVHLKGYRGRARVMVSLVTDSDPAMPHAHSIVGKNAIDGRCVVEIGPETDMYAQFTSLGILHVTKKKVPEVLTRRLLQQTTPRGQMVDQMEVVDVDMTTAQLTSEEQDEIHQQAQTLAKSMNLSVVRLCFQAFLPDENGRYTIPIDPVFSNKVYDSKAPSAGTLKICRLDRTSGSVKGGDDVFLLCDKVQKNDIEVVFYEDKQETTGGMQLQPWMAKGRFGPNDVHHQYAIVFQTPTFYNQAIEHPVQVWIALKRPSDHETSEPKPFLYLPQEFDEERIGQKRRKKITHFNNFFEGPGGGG

Another test concerns the target GST-Hu-p50 (Homo sapiens, UniProt P19838 7-356).
Another test concerns the target T6, GST-Co-NF-kB (Capsaspora owczarzaki, UniProt F1ARL5 200-546).
T6 sequence: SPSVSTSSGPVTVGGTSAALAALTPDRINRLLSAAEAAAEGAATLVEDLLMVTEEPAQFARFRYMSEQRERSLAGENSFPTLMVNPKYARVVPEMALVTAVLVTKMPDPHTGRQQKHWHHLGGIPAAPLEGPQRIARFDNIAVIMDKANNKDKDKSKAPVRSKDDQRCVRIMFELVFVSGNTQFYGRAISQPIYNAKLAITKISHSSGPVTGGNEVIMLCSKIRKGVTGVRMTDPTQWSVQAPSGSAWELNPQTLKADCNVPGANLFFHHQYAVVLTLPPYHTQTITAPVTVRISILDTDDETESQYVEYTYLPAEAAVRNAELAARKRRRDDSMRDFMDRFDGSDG

Sequence of GST-Hu-p50 (P19838 7-356): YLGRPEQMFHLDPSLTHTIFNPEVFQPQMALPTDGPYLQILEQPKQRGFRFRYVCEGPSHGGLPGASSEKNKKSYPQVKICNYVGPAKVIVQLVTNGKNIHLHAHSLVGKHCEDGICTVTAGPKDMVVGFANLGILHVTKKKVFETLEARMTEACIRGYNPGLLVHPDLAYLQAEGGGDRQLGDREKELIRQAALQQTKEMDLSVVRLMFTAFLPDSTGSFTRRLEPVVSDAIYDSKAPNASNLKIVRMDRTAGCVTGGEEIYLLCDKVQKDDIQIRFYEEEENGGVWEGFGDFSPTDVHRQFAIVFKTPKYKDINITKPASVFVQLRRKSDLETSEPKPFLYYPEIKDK

For “CCGATTAACATCACGGTTATTCCTGATGTTAATCGGGTCTTGATTCGCTTGACGCTGCTG”, the binding signal in the test with GST-Ap-NF-kB RHD worked out at 1.09 z-score; in test [1], 1.52 z-score; in test [2], 2.15 z-score; with GST-Dm-Relish, 3.64 z-score; with GST-Aq-NF-kB, 2.03 z-score; with GST-Hu-p50 it was 3.59 z-score.
Take “CCGATTAACATCAGGGACTTCCATGATGTTAATCGGGTCTTGATTCGCTTGACGCTGCTG”: the binding signal with GST-Ap-NF-kB RHD is 5.02 z-score; in test [1] it was 5.5 z-score; in test [2] it was 5.01 z-score; with GST-Dm-Relish it was 6.69 z-score; with GST-Aq-NF-kB it was 5.53 z-score; with GST-Hu-p50 it was 4.56 z-score.
For “CCGATTAACATCAGGGACTTTACTGATGTTAATCGGGTCTTGATTCGCTTGACGCTGCTG”, the binding signal was found to be 5.17 z-score in the test with GST-Ap-NF-kB RHD; 6.47 z-score in test [1]; 6.59 z-score in test [2]; 7.99 z-score with GST-Dm-Relish; 6.61 z-score with GST-Aq-NF-kB; 5.06 z-score in the test with GST-Hu-p50.
As for “CCGATTAACATCAGGGATTGCCCTGATGTTAATCGGGTCTTGATTCGCTTGACGCTGCTG”, the binding signal was 4.32 z-score in the test with GST-Ap-NF-kB RHD; 3.8 z-score in test [1]; 1.87 z-score in test [2]; 5.25 z-score in the test with GST-Dm-Relish; 6.11 z-score in the test with GST-Aq-NF-kB; 2.54 z-score with GST-Hu-p50.
For “CCGATTAACATCACGGGATTTCGTGATGTTAATCGGGTCTTGATTCGCTTGACGCTGCTG”, the binding signal is 1.77 z-score with GST-Ap-NF-kB RHD; 1.88 z-score in test [1]; 1.43 z-score in test [2]; 3.68 z-score with GST-Dm-Relish; 1.91 z-score in the test with GST-Aq-NF-kB; 2.12 z-score in the test with GST-Hu-p50.
As for “CCGATTAACATCAAAAAAACCCCTGATGTTAATCGGGTCTTGATTCGCTTGACGCTGCTG”, the binding signal was 9.17 z-score with GST-Ap-NF-kB RHD; 10 z-score in test [1]; 9.69 z-score in test [2]; 3.62 z-score with GST-Co-NF-kB; 9.78 z-score in the test with GST-Dm-Relish; 8.79 z-score in the test with GST-Aq-NF-kB. This sequence had a binding signal with GST-Hu-p50 of 7.76 z-score.
In the case of “CCGATTAACATCACGGAACCCCCTGATGTTAATCGGGTCTTGATTCGCTTGACGCTGCTG”, the binding signal in the test with GST-Ap-NF-kB RHD turned out to be 7.51 z-score; in test [1] it was 4.89 z-score; in test [2], 6.13 z-score; with GST-Co-NF-kB, 2.13 z-score; with GST-Dm-Relish, 9.21 z-score; with GST-Aq-NF-kB, 5.54 z-score. For the same sequence, in the test with GST-Hu-p50, the binding signal stood at 5.79 z-score.
For “CCGATTAACATCAGAAAGTCCCATGATGTTAATCGGGTCTTGATTCGCTTGACGCTGCTG”, the binding signal with GST-Ap-NF-kB RHD is 5.73 z-score; in test [1], 7.09 z-score; in test [2] it was 6.43 z-score; in the test with GST-Dm-Relish, 6.06 z-score; with GST-Aq-NF-kB, 5.57 z-score; with GST-Hu-p50, 4.63 z-score.
In the case of “CCGATTAACATCAGGAAAGCACCTGATGTTAATCGGGTCTTGATTCGCTTGACGCTGCTG”, the binding signal was 2.85 z-score with GST-Ap-NF-kB RHD; 4.19 z-score in test [1]; 2.69 z-score in test [2]; 6.13 z-score with GST-Dm-Relish; 5.89 z-score with GST-Aq-NF-kB; 4.74 z-score with GST-Hu-p50.
Regarding “CCGATTAACATCAGGGAGAACCCTGATGTTAATCGGGTCTTGATTCGCTTGACGCTGCTG”, the binding signal was found to be 4.28 z-score with GST-Ap-NF-kB RHD; 3.85 z-score in test [1]; 1.28 z-score in test [2]; 1.72 z-score in the test with GST-Co-NF-kB; 4.39 z-score with GST-Dm-Relish; 6.47 z-score with GST-Aq-NF-kB. This sequence also showed a binding signal with GST-Hu-p50 of 2.75 z-score.
For “CCGATTAACATCAGGTAATTTTATGATGTTAATCGGGTCTTGATTCGCTTGACGCTGCTG”, the binding signal stood at 1.38 z-score with GST-Ap-NF-kB RHD; 3.29 z-score in test [1]; 5.66 z-score in test [2]; 3.58 z-score with GST-Dm-Relish; 2.95 z-score with GST-Aq-NF-kB; 4.06 z-score with GST-Hu-p50.
As for “CCGATTAACATCAGGAAGGTCCCTGATGTTAATCGGGTCTTGATTCGCTTGACGCTGCTG”, the binding signal in the test with GST-Ap-NF-kB RHD amounted to 3.51 z-score; in test [1], 2.97 z-score; in test [2] it was 1.09 z-score; with GST-Dm-Relish, 1.64 z-score; with GST-Aq-NF-kB, 5.37 z-score; with GST-Hu-p50, 2.52 z-score.
